# NTMT1 inhibitor = NTMT1 methyltransferase inhibition | Q9BV86 | Potency, µM (series often up to 114 µM), without a hit: at the highest dose activity change, negative = inhibition, most hits filed as inhibitors | AID 1645870 | hit rate 2.5% among 59,000 | NTMT1 MTase-Glo SAH luminescence, purified enzyme;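 further: potency means the concentration at half of the fitted maximal effect; plate controls were DMSO vehicle for no effect and no enzyme for full effect; nearly all actives have a fitted effect of over 65% in size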
# Target sequence (Q9BV86 whole entry, looked up): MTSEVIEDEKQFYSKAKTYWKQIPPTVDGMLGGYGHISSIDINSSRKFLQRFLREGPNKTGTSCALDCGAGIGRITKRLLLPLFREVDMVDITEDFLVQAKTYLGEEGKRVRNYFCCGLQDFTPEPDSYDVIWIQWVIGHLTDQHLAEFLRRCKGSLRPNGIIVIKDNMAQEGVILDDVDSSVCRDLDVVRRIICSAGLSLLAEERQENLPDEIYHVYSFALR
# Sfp PPTase inh = inhibitors of Bacillus subtilis Sfp PPTase, optimization followup; purified Sfp PPTase enzyme activity, qHTS; shares compounds with NTMT1 inhibitor; Potency, µM (series often up to 114 µM), for inactives: top-dose activity change, negative = inhibition, actives largely listed as inhibitors; hit rate 78% among 230
# Bsub HM489 growth = Sfp PPTase inhibitors: growth inhibition of B. subtilis HM489; Potency, µM (top dose mostly 114 µM), inactives show top-dose activity change, negative = inhibition, actives largely listed as inhibitors; shares compounds with NTMT1 inhibitor; hit rate 50% among 220; AID 540353; B. subtilis HM489 (acpS-) growth, BacTiter-Glo, 5 h
# Sfp PPTase gel = Sfp PPTase inhibition, gel-based detection; Potency, µM (doses to about 250 µM), inactives show at the highest dose activity change, negative = inhibition, most hits filed as inhibitors; purified Sfp PPTase, gel-based product detection; hit rate 54% among 220; shares compounds with NTMT1 inhibitor
# Sfp inh gel = inhibits B. subtilis Sfp PPTase in gel-based assay; hit rate 90% among 45; purified Sfp PPTase, gel-based product detection; shares compounds with NTMT1 inhibitor; Potency, µM (series often up to 250 µM), inactives show at the top dose activity change, negative = inhibition, usual class: inhibitors; AID 602362
# Sfp inh SAR2 = Sfp phosphopantetheinyl transferase inhibition, SAR round 2. shares compounds with NTMT1 inhibitor. purified Sfp enzyme, PPTase activity, qHTS. Potency, µM (top dose mostly 57.1 µM), for the others: top-dose activity change, negative = inhibition, actives largely listed as inhibitors. hit rate 87% among 230. AID 602370
# hGST A1-1 inh = inhibits hGST A1-1 in Sfp inhibitor counter-screen; shares compounds with NTMT1 inhibitor; hGST A1-1 enzyme activity counter-screen, qHTS; Potency, µM (highest dose often 114 µM), inactives show at the top dose activity change, negative = inhibition, hits mostly inhibitors; 55 tested, under 10 active; AID 602391
# HSD17B4 counter = counter-screen for HPGD inhibitors: human HSD17B4 inhibition; shares compounds with NTMT1 inhibitor; purified HSD17B4, estradiol/NAD+, NADH fluorescence; Potency, µM (highest dose often 57.1 µM), inactives show top-dose activity change, negative = inhibition, usual class: inhibitors; hit rate 10% among 230; AID 743187
# ALDH1A1 counter = counter-screen for HPGD inhibitors: human ALDH1A1 inhibition | shares compounds with NTMT1 inhibitor | recombinant ALDH1A1, NADH fluorescence, propionaldehyde/NAD+ | Potency, µM (top dose mostly 57.1 µM), inactives show top-dose activity change, negative = inhibition, usual class: inhibitors | hit rate 93% among 230 | AID 743195
# NNMT counter = blocks human NNMT methyltransferase | shares compounds with NTMT1 inhibitor | NNMT MTase-Glo luminescence, SAH detection | Potency, µM (series often up to 57.1 µM), inactives show at the highest dose activity, negative = inhibition, actives largely listed as inhibitors | hit rate 10% among 120
# Starred values were filed as active, the others as inactive; ? = inconclusive; / = not tested or not shown; [ ] = another dose, or the depositor's remark. Only a selection was taken, and hits are over-represented in it overall. The call rests on the fitted dose curve; in most records, active means well fitted curve in the direction sought with a large enough effect; inconclusive means small, poorly fitted or top-dose-only effect, or another doubt; inactive means no such curve, though single readings can be large; an effect the other way counts as inactive or inconclusive.
SMILES,NTMT1 inhibitor,NNMT counter,others
Cc1cccc(-c2ccc3ncnc(NCc4cc(C)cs4)c3c2)c1,-2%,/,
CCOc1ccc(CCNC(=O)c2cc3sccc3n2Cc2ccccc2)c(F)c1OCC,18%,/,
CC(C)c1cc(CNc2nc(Nc3cc(C4CC4)[nH]n3)cc(N3CCN(C)CC3)n2)on1,?,-16%,
Cc1ccnc(NC(=S)N2CC3CN(c4ncc(C(F)(F)F)cc4Cl)CC3C2)c1 (stereo not given),?,/,Sfp PPTase inh=0.58µM*;Sfp inh SAR2=1.3µM*;hGST A1-1 inh=-3%;HSD17B4 counter=-2%;ALDH1A1 counter=0.38µM*
CC(C)(C)c1ccc(-c2nc3ccccc3[nH]2)cc1,10µM*,?,
Cc1noc(C)c1-c1ccc2ncnc(NCc3ccccc3F)c2c1,-15%,/,

# Screens: PubChem BioAssay, National Center for Advancing Translational Sciences (NCATS)
